Measured values reported in the supplement of paper PMC10941209.
Unmarked numbers belong to inactive results.

Each compound was assayed on Toxoplasma gondii RH 2F1 tachyzoites (intracellular in HFF) (assay: parasite survival relative to DMSO control; higher = less antiparasitic activity, active = 20 or less). Conditions: 1 µM; 72 h.
Procedure, shortened: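 Parasite survival was taken as the CPRG signal relative to DMSO-treated infected wells, given as a percentage. To obtain it, HFF cells (5 × 10^3 cells/well, 96-well plates) were infected for 3 h in D2 medium with 5 × 10^3 β-galactosidase-expressing Toxoplasma gondii RH-2F1 tachyzoites, then exposed to compound at 1 μM for 72 h at 37°C in 5% CO2. Absorbance at 570 nm was measured 30 min after CPRG was added to lysed cells, and 2 or more biological replicates were run.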

| SMILES | parasite survival |
| --- | --- |
| CN(C)CCCOc1ccc(-c2ccc3ncc4c(c3c2)n(C2CCOCC2)c(=O)n4C)cn1 | 50.5% |
| O=C(O)c1cc(-c2ccccc2)nc2ccccc12 | 67.9% |
| CNCC(=O)OCc1cccnc1N(C)C(=O)OC(C)[n+]1cnn(C[C@](O)(c2cc(F)ccc2F)[C@@H](C)c2nc(-c3ccc(C#N)cc3)cs2)c1 (stereo not given in full) | 35.6% |
| CN(C(=O)C1(c2ccc(Cl)cc2)CCC1)c1ccccc1 | 83.6% |
| CC(C)(C)NC(=O)N[C@H](C(=O)N1C[C@H]2[C@@H]([C@H]1C(=O)NC(CC1CCC1)C(=O)C(N)=O)C2(C)C)C(C)(C)C (stereo not given in full) | 48.5% |
| Cn1cncc1[C@@](N)(c1ccc(Cl)cc1)c1ccc2c(c1)c(-c1cccc(Cl)c1)cc(=O)n2C | 59.1% |
| Cn1cc(NC(=O)c2cc(NC(=O)c3ccc(/C=C/c4cnc5ccccc5c4)cc3)cn2C)cc1C(=O)NCCN1CCOCC1 | 12.8% (active) |
| COc1cc(Cc2cnc(N)nc2N)c2c(c1OC)OC(C1CC1)C=C2 (stereo not given) | 10.4% (active) |
| CC(C)Oc1cccc(NC(=O)c2ccccc2C(F)(F)F)c1 | 74.1% |
| CCC[C@H](NC(=O)[C@@H]1[C@H]2CCC[C@H]2CN1C(=O)[C@@H](NC(=O)[C@@H](NC(=O)c1cnccn1)C1CCCCC1)C(C)(C)C)C(=O)C(=O)NC1CC1 | 46.8% |
| O=C(CCc1ccc2c(c1)OCO2)NCc1ccc(-c2ccccc2F)cc1 | 54.9% |
| C[C@@H](O)[C@H](N)C(=O)NS(=O)(=O)c1cccc(-c2ccc3[nH]ncc3c2)c1 | 40.1% |
| Nc1nc(F)nc2c1ncn2[C@H]1O[C@@H](CO)[C@H](O)[C@@H]1O | 30% |
| Cc1cc(NS(=O)(=O)c2ccc(-c3ccc(F)cc3F)cc2)no1 | 55% |
| CCCCc1ccc(-c2cc(C(=O)O)cc(-c3ccc(Cl)cc3)n2)cc1 | 40.8% |
| CN(O)C(=O)c1cc2c(CN3CCC[C@H]3C(N)=O)cn(Cc3ccc(F)cc3)c2cn1 | 76.7% |
| Cc1cccc(CC(=O)N[C@H]2CCOC2=O)c1 | 38.3% |
| CCOC(=O)N1CCN(c2ccc(Cl)cc2)CC1 | 54.3% |
| O=c1[nH]c(=O)n(Cc2cccc(Oc3ccccc3)c2)cc1Nc1ccccc1 | 60.3% |
| O=C(NNC(=S)Nc1ccc(Cl)cc1)c1ccncc1 | 65% |

| SMILES | parasite survival |
| --- | --- |
| Cc1cc(-c2ccccc2)c(C(=O)C(=O)Nc2ccc(N3CCN(c4ncc(F)cn4)CC3)cc2)n1C | 9.71% (active) |
| c1ccc(Cn2c(-c3ccccn3)nc3ccccc32)cc1 | 61.7% |
| CC(Cc1ccccc1)C(=O)Nc1ccc(Cl)cc1C(=O)O (stereo not given) | 42% |
| CC(C)C(=O)N[C@H]1[C@H]([C@H](O)[C@H](O)CO)OC(C(=O)O)=C[C@@H]1N=[N+]=[N-] | 72.6% |
| CC[C@@]1(O)C(=O)OCc2c1cc1n(c2=O)Cc2cc3c([N+](=O)[O-])cccc3nc2-1 | 57.5% |
| CCc1ccccc1OCCN1CCCCCC1 | 47.2% |
| CNC(=O)C1O[C@@H](n2cnc3c(NCc4cccc(I)c4)nc(Cl)nc32)[C@H](O)[C@@H]1O (stereo not given in full) | 68.3% |
| CN1CCN(Cc2ccc(-c3cnc4[nH]cc(-c5ccc6[nH]ccc6c5)c4c3)cc2)CC1 | 7.23% (active) |
| CCOC(=O)N[C@@H]1CC[C@@H]2[C@@H](C1)C[C@H]1C(=O)O[C@H](C)[C@H]1[C@H]2/C=C/c1ccc(-c2cccc(F)c2)cn1 | 23% |
| CC(C)c1ccc(COc2cccc(-c3cc([S+](C)[O-])c(C#N)c(=O)[nH]3)c2)cc1 (stereo not given) | 13.2% (active) |
| Cc1cccc(C)c1C(=O)Nc1nc(-c2ccccn2)cc2ccccc12 | 4.42% (active) |
| NC(=O)C(c1ccccc1)(c1ccccc1)[C@H]1CCCN(CCc2ccc3c(c2)CCO3)C1 | 67% |
| CCCCc1ccc(S(=O)(=O)Nc2cc(C)on2)cc1 | 39.1% |
| Oc1ccc2[nH]c(-c3ccccc3)nc2c1 | 66.2% |
| Cc1oncc1C(=O)Nc1ccc(C(F)(F)F)cc1 | 77.7% |
| COc1cc(C(C)(C)CCCC(C)C)cc(OC)c1OC | 36.9% |
| COc1ccc(C(C)(C)C)cc1NC(=O)C(=O)c1ccc(OCCN2CCOCC2)c2ccccc12 | 45.8% |
| CCc1cc(O)c(Oc2cccnc2N)cc1F | 44.6% |
| O=C(N[C@H](Cc1cccc2ccccc12)C(=O)NCCc1c[nH]cn1)C1Cc2ccccc2C1 | 33.7% |
| O=C(c1nc2c(C(F)(F)F)cc(C3CC3)cn2c1Cl)N1CCN([C@H]2CC[C@H](O)CC2)C(=O)C1 | 21.1% |
